Measured values from PubChem BioAssay (NCATS).
Inconclusive results are not listed. Active and inactive are the calls of the source. Unless noted, calls follow the shape of the dose curve; as a rule, active = well fitted activation curve with a large enough effect; inconclusive = small, poorly fitted or top-dose-only effect; inactive = no such curve, though single readings can be large or run the other way.

Tests used:
[1] = target: Catechol O-methyltransferase (Homo sapiens) (UniProt P21964); experiment: Confirmatory Screen for Target Class Profiling of Small Molecule Inhibitors of Methyltransferases (AID 1745852; calls by dose curve; also: potency is read from the fitted curve at half-maximal effect; as to activity change, negative = inhibition: % is scaled to controls: 0 for no effect and ±100 for the full control effect); details: MTase-Glo luminescence, SAH detection, recombinant enzyme; measured here: COMT max response; stronger effect = lower value
[2] = target: Guanidinoacetate N-methyltransferase (Homo sapiens) (UniProt Q14353); experiment: as above; details: MTase-Glo luminescence, SAH detection, recombinant enzyme; activity change, negative = inhibition: at 57.3 µM (top of the series) unless noted
[3] = target: Nicotinamide N-methyltransferase (Homo sapiens) (UniProt P40261); experiment: as above; details: MTase-Glo luminescence, SAH detection, recombinant enzyme; measured here: NNMT max response; stronger effect = lower value
[4] = target: Phenylethanolamine N-methyltransferase (Homo sapiens) (UniProt P11086); experiment: as above; details: MTase-Glo luminescence, SAH detection, recombinant enzyme; measured here: PNMT max response; stronger effect = lower value
[5] = target: Rap guanine nucleotide exchange factor 3 (Homo sapiens) (UniProt O95398); experiment: Confirmatory qHTS for agonist of cAMP-regulated guanine nucleotide exchange factor 3 (EPAC1) (AID 1645881); details: EPAC1 Rap1B BODIPY-GDP exchange fluorescence, 100% = cAMP control response; series mostly up to 154 µM;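 also: EPAC1 catalysed release of BODIPY-GDP from Rap1B seen as fluorescence loss; nearly all actives have a fitted effect of over 75% in size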
[6] = target: Rap guanine nucleotide exchange factor 4 (Homo sapiens) (UniProt Q8WZA2); experiment: Confirmatory qHTS for agonist of cAMP-regulated guanine nucleotide exchange factor 4 (EPAC2) (AID 1645884); details: EPAC2 GEF activity, Rap1B-BODIPY-GDP fluorescence, percent relative to cAMP agonist control; series mostly up to 154 µM;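 also: nucleotide exchange releases bodipy-GDP from Rap1 and this lowers its fluorescence; % is scaled to controls: 0 for no effect and ±100 for the full control effect; nearly all actives have a fitted effect of over 65% in size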
Sequence of Rap guanine nucleotide exchange factor 4 (Homo sapiens) (Q8WZA2 whole entry, looked up): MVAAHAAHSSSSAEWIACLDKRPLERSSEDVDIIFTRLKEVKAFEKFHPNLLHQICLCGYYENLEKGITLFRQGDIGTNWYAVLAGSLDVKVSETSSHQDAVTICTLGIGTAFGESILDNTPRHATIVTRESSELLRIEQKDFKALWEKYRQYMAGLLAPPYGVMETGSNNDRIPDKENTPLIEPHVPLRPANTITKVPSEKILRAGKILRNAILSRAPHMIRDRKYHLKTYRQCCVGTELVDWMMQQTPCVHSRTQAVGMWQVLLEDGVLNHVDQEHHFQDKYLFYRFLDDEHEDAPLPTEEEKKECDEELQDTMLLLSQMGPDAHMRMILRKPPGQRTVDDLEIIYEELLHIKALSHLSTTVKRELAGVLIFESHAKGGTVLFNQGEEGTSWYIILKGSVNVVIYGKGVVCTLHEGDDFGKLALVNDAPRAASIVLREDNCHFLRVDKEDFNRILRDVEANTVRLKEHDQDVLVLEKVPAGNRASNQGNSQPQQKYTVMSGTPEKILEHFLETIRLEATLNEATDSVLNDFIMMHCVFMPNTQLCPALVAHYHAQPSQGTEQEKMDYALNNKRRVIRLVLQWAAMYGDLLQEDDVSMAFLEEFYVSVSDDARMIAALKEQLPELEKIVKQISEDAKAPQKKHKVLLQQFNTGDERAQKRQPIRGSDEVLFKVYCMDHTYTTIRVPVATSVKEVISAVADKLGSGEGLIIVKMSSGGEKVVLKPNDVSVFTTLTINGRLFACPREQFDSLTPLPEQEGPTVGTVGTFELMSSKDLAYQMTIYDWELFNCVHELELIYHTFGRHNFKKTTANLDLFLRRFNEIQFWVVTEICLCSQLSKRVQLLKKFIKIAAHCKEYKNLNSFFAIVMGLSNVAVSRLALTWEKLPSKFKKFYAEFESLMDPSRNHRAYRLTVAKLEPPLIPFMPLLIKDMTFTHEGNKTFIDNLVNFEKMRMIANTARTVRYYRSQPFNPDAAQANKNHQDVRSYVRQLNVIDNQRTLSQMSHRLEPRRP

Sequence of Nicotinamide N-methyltransferase (Homo sapiens) (P40261 whole entry, looked up): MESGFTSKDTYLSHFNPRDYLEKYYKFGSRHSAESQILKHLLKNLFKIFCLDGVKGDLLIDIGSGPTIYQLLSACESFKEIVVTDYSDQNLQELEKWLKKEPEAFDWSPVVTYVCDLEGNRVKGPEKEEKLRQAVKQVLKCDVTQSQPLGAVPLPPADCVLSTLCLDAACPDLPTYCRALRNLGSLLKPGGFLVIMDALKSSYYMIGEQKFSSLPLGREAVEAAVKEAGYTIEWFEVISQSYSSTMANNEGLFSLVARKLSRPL
Sequence of Phenylethanolamine N-methyltransferase (Homo sapiens) (P11086 whole entry, looked up): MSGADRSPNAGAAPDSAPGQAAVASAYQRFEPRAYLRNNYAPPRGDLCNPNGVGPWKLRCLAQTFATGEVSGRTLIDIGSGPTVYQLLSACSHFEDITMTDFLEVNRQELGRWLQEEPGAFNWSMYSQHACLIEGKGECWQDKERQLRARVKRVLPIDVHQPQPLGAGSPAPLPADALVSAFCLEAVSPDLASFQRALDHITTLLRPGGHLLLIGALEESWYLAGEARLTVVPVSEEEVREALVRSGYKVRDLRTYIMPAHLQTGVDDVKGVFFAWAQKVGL
Sequence of Catechol O-methyltransferase (Homo sapiens) (P21964 whole entry, looked up): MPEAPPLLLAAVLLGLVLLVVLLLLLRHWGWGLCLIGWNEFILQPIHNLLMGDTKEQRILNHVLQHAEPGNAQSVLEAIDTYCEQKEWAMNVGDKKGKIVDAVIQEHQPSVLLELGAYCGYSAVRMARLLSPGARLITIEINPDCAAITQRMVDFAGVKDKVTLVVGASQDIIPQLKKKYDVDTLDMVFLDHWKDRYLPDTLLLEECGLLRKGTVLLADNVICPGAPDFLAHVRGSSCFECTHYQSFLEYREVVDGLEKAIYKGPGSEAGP
Sequence of Rap guanine nucleotide exchange factor 3 (Homo sapiens) (O95398 whole entry, looked up): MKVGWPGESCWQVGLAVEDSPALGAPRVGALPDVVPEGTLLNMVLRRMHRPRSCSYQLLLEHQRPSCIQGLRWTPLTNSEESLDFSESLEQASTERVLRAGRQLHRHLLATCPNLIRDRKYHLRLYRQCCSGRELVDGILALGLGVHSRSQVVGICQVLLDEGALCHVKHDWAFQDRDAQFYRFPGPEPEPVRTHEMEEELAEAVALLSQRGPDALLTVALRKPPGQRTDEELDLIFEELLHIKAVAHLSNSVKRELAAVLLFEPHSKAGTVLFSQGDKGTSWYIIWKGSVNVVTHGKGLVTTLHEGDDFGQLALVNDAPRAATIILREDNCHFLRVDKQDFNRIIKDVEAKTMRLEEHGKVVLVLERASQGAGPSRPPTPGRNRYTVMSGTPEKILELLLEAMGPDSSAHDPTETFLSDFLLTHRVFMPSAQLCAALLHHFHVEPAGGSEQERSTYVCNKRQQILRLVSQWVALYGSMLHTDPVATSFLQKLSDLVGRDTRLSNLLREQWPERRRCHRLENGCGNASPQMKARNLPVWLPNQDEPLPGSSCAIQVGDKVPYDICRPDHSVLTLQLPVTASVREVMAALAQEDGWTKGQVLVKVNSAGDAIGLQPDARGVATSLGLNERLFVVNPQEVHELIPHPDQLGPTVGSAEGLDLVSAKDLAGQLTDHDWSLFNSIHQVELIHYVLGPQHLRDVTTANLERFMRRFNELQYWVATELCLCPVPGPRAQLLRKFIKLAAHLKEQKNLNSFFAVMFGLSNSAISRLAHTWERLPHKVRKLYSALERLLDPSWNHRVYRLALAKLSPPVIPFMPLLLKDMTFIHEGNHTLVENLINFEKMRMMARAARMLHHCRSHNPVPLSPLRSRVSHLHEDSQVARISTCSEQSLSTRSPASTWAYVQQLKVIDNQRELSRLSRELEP

Row | SMILES | activity [1] | activity change, negative = inhibition [2] | activity [3] | activity [4] | outcome [5] | outcome [6] | Potency [2]
1 | C[C@]1(C2CCCC2)Cc2cc(OCC(=O)O)c(Cl)c(Cl)c2C1=O | -5.66% | -6.29% | -48.2% | -6.93% | – | – | –
2 | COc1ccccc1CN[C@H]1CCCN[C@H]1c1ccccc1 | 0.295% | 7.32% | -6.63% | -0.84% | – | – | –
3 | COc1c(O)cc2c(c1O)C(=O)O[C@H](C)[C@H]2O | -42.1% | 0.552% | 0.175% | 0.108% | – | – | –
4 | O=c1[nH]ccc2nc(-c3ccc(CN4CCC(c5nc(-c6ccccn6)n[nH]5)CC4)cc3)c(-c3ccccc3)cc12 | -10.1% | -7.59% | -47.8% | -18% | – | – | –
5 | COc1cc(/C=C/C(=O)O[C@H]2[C@@H]3C=CO[C@@H](O[C@@H]4O[C@H](CO)[C@@H](O)[C@H](O)[C@H]4O)[C@@H]3[C@@]3(CO)O[C@@H]23)ccc1O | -66.9% | 0% [at 29.8 µM] | 1.36% | -3.15% | – | – | –
6 | C=C1C[C@]23C[C@@]1(O)CC[C@H]2[C@@]12C=C[C@H](O)[C@@](C)(C(=O)O1)[C@H]2[C@@H]3C(=O)O | – | – | – | – | inactive | inactive | –
7 | C=Cc1cc2oc(-c3ccc(O)c(F)c3)nc2cc1O | -57% | – | -39.5% | -56.3% | – | – | 30.4 µM (active)
8 | CC(C)(O)C1CC=C(C(=O)OC[C@H]2O[C@@H](Oc3cc(C(=O)O)cc(O)c3O)[C@H](O)[C@@H](O)[C@@H]2O)CC1 (stereo partly drawn) | -82.4% | -6.92% [at 29.8 µM] | -6.11% | -6.07% | – | – | –
9 | O=C(COCC(=O)N1CCN(C(c2ccccc2)c2ccccc2)CC1)Nc1ccc(Cl)cc1C(=O)O | -5.29% | -4.07% | -44.4% | -8.81% | – | – | –
10 | COCc1c(O)c(C(=O)O)c(C)c2c1OC(=O)c1c(C)cc(O)c(CO)c1O2 | -62.5% | -4.52% | -3.54% | -4.35% | – | – | –
